Assay outcomes: PubChem, Broad Institute
aSyn 5UTR act = Activators working through SNCA 5'UTR binding (MLPCN). alpha-synuclein 5'UTR reporter, activators screen. activity score, % (tested at 7.5 µM), hits read low. 300,000 tested, 7.1% active; in the data active = activity score below about -60%
Numbers stand for hits; 0 = inactive. These entries were drawn from the full list.

SMILES	aSyn 5UTR act
C/C(=N\NC(=O)c1ccc(F)cc1)c1ccccn1	-93.2
CCCCOc1ccc(-c2ncc([N+](=O)[O-])cn2)cc1	-133
CSc1nc(N(C)NC(=O)c2ccc(Cl)cc2)c2ccccc2n1	0
CS(=O)(=O)c1cnc2c(-c3ccc(F)cc3)cnn2c1N	-105.8
O=C(Nc1ccccc1)Nc1ccc2ocnc2c1	-117.0
COc1ccc(NC(=O)c2cccs2)cc1O	-135
CCCCCCCCCCOC(=O)Cn1c(COc2ccccc2OC)[n+](C)c2ccccc21	0
CCN(CC)S(=O)(=O)c1cccc(C(=O)Nc2ccc(Cl)cn2)c1	-76
C=CCN(C(=O)CN1CCCCC1)c1nc(-c2ccccc2)cs1	-110
CC1=CC(=C2N=C(c3ccccc3)OC2=O)C=C(C)O1	-146.0
O=C(Cn1cnc2ccccc2c1=O)c1ccc2c(c1)OCCO2	-129.8
O=C(Nc1nnc(C2CC2)s1)c1cc(-c2ccccc2)nn1-c1ccccc1	-95
COc1ccc(-c2noc(C3CCCN(C(=O)c4ccccc4)C3)n2)cc1 (stereo not drawn)	-76
Brc1cc2c(cc1/C=N/Nc1nc3ccccc3s1)OCO2	-117
O=S(=O)(c1ccc(NC(=S)Nc2ccc3c(c2)OCO3)cc1)N1CCOCC1	-227.0
COc1ccc2c(c1)Cc1sc(NC(=O)c3ccccc3)nc1-2	-223.4
Cc1ccc(-c2cc(C(=O)NCc3cccnc3)no2)cc1	-90.5
O=C(Nc1ccc(-c2nc3ccc(NC(=O)c4cccs4)cc3[nH]2)cc1)c1cccs1	0
CCOC(=O)c1c(C)[nH]c(C(=O)N/N=C\c2ccccc2O)c1C	0
COc1ccc(-c2noc(-c3ccoc3C)n2)cc1OC	-132
Cc1ccc(N=Nc2c(N)nn(-c3ccccc3)c2N)cc1	-183
Nc1n[nH]c(N)c1N=Nc1ccc(Cl)cc1Cl	-74
COc1ccc(Nc2ncnc3c2oc2ccccc23)cc1	-160
COc1ccc(CNC(=O)CSc2ccsc2[N+](=O)[O-])cc1	-117
CCC(=O)NC(c1ccc(Cl)cc1Cl)c1ccc2cccnc2c1O (stereo not drawn)	0
SMILES	aSyn 5UTR act
Clc1cc(Cl)c2nc(N3CCCC3)sc2c1	-103
O=[N+]([O-])c1ccc(C23CC4CC(CC(O)(C4)C2)C3)cc1	-87
O=Nc1ccc(O)c2ncccc12	-236
Cc1nc(Nc2nc(-c3ccccc3)cc(=O)[nH]2)nc2ccccc12	-120
COC(=O)c1ccc(NC(=O)c2ccc3c(c2)OCO3)cc1	-144
Cc1nn(-c2nc3ccccc3[nH]2)c(N)c1-c1ccccc1	-183
COc1ccccc1C1N=C(c2ccccc2C)NO1 (stereo not drawn)	-120
COc1ccc(-c2nnc(NC(=O)c3ccc4c(c3)OCCO4)o2)cc1	0
CN(c1ccccc1)c1ccc(/C=N/N2CCOCC2)cc1	-156
O=C(Cc1ccccc1[N+](=O)[O-])Nc1ccc2c(c1)OCCO2	-100
CC1CCCCN1C(=O)CSc1nnc(-c2cccs2)o1 (stereo not drawn)	-108
O=C(Nc1ccc2c(c1)C(=O)OC2)c1ccc(Cl)cc1Cl	-75
CC1CCN(S(=O)(=O)N2CCC(C(=O)NC3CCCC3)CC2)CC1	-96.8
COC(=O)c1ccccc1NC(=O)/C=C/c1ccco1	-68.3
CCCC(NCC(O)COc1ccc(-c2ccccc2)cc1)c1ccccc1 (stereo not drawn)	0
O=[N+]([O-])c1ccc(N=Nc2c(O)[nH]c3ccc(F)cc23)cc1	-82
O=S(=O)(/C=C/c1ccccc1)Oc1ccccc1	-79.8
O=C(Nc1ccc(Br)cc1F)c1ccc2nsnc2c1	-106
COc1ccc(-c2coc3cc(OC)cc(OC)c3c2=O)cc1	-166
O=C(N/N=C/C(Br)=C/c1ccccc1)c1ccccc1[N+](=O)[O-]	-76
CCN1C=CC(=C2C(=O)c3ccccc3C2=O)C=C1	0
N#Cc1c(-c2ccc(Cl)cc2)ccn2nc(C3CCCCC3)nc12	-164
CC(C)CNc1nc(N)c([N+](=O)[O-])c(NCc2ccccc2)n1	0
O=C(CNCc1cccs1)Nc1ccc(N2CCCCCC2)cc1	-63
CCOc1ccc(C(=O)COC(=O)Cc2n[nH]c(=O)c3ccccc23)cc1	-87
SMILES	aSyn 5UTR act
Cc1ccc2nc(NC(=O)C3CC3C)sc2c1 (stereo not drawn)	-105
CCS(=O)(=O)N1CCC(c2nc(-c3ccc(C)cc3)no2)CC1	-78
O=C(Nc1cccc2ccccc12)c1cnccn1	-96
N/C(=N\O)c1ccc(NC(=O)c2cccs2)cc1	-81
O=C(COc1ccc2ccccc2c1Br)NC(=S)Nc1cccc(CO)c1	-66.4
COc1ccccc1C(=O)Nc1ccc2c(c1)OCO2	-245.5
CCOC(=O)c1ccc(NC(=O)c2n[nH]c(=O)c3ccccc23)cc1	-90
O=C(Nc1ccc2oc(-c3ccc(F)cc3)nc2c1)c1ccccc1F	-113.5
c1ccc2oc(CCc3nc4ccccc4o3)nc2c1	-99.0
O=C(Nc1nc2c(F)cc(F)cc2s1)C1CCN(C(=O)c2ccc(F)cc2)CC1	-162.2
COc1ccc2nc3sc(C(=O)NCc4cccs4)c(N)c3cc2c1	-97
O=C(/C=C/c1ccco1)Nc1nc(-c2ccccn2)cs1	-79
O=C(Nc1ccc(NC(=O)c2ccco2)cc1)c1ccco1	-109
Cc1ccc(/C(O)=C2\C(=O)C(=O)N(Cc3cccnc3)C2c2ccccc2[N+](=O)[O-])cc1 (stereo not drawn)	-99
O=C(Nc1ccc(-c2nc3ccccc3o2)cc1)c1cccnc1	-133
CCCCCC(=O)Nc1ccc(N2CCN(CC)CC2)c(Cl)c1	-152.1
CCc1cc(C(=O)Nc2ccc(C)cc2Br)cs1	-255.2
O=[N+]([O-])c1cccc(N/N=C/c2ccc(N3CCOCC3)cc2)c1	-225.0
CCCOc1ccc(C(=O)NNC(=S)NC(=O)c2ccco2)cc1	0
COCc1nc(-c2ccc(-c3ccc(OC)cc3)nc2OC)no1	-122.7
COc1ccc(C2=NOC(CNC(=S)N3CCOCC3)C2)cc1 (stereo not drawn)	-132
COc1ccc(COc2ccc3ccc(=O)oc3c2)cc1	-232
COc1cccc(C(=O)/C=C/Nc2cccc(O)c2)c1	-87
CCOc1ccc(-c2n[nH]c(C(=O)NN)c2C)cc1	-73
Cc1ccc(C(=O)NC2CCCCCC2)cc1S(=O)(=O)N1CCOCC1	-70
SMILES	aSyn 5UTR act
c1cc2cc(-c3c(-c4ccc5c(c4)OCO5)noc3-c3ccsc3)ccc2[nH]1	-80.6
CN(C)/C=C/c1onc(-c2ccccc2Cl)c1C#N	-86.7
C=CCn1c(O)c(N=NC(=S)Nc2ccccc2F)c2cc(S(=O)(=O)N3CCOCC3)ccc21	0
CCc1nc2ccc(C(=O)NCCc3ccc(OC)cc3)cc2nc1CC	-138.1
CCCc1sc(N/N=C/c2ccccn2)nc1-c1ccc(Br)cc1	0
O=C(Nc1ccc(Br)c(Cl)c1)c1ccco1	-162
O=C1CN(c2ccccc2)C(=S)N1C(=O)c1ccc(Br)cc1	-150
COc1ccc(C(=O)CC(=O)c2ccccc2)cc1	-125.0
C(=C\c1ccncc1)/c1ccccc1	-73.3
O=C(Nc1ccccc1C(=O)NCCc1ccccc1)c1cnccn1	-68
CCCSc1nc2c(cnn2-c2ccccc2)c(=O)n1N	-83
CC(=O)c1sc2nc(-c3ccco3)ccc2c1N	-81.2
C/C(=N\OC(=O)Nc1ccccc1)c1ccc(C)cc1	-113.0
O=C(CN1C(=O)c2ccccc2S1(=O)=O)c1ccc2c(c1)OCCCO2	0
CC(=O)NC(CSC(CC(=O)c1ccco1)c1ccc(C)cc1)C(=O)O (stereo not drawn)	-90
